Test systems include T-47D breast; BT-549 breast; MDA-MB-435 melanoma; SW-620 colon; HCT-116 colon; HCC-2998 colon; KM12 colon; MCF7 breast.
What all share (assay): NCI-60 one-dose screen, 48 h (100 = growth as untreated, 0 = no growth, -100 = all killed)
Common to all, as to conditions: 10 µM unless noted

Values joined by “and” are separate entries in the source; they are usually repeats but may differ in a detail not shown here. Identical values can stand only once. Compounds without any hit were thinned out: in the full panel of roughly 83,000, 20% have a hit.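 Values shown are percent growth following 48 h exposure of cells in 96-well plates to a single concentration of compound; below 10 was considered active.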 Values without a mark were called inactive. Active and inactive are the calls of the source.

`O=C(Cc1ccc(F)cc1)c1ccccc1`: the growth in the assay on T-47D breast was 112%; in the assay on BT-549 breast, 97.2%; with MDA-MB-435 melanoma it was 106%; with SW-620 colon it was 110%; in the assay on HCT-116 colon, 103%; in the assay on HCC-2998 colon, 106%. In addition, the growth with KM12 colon is 111%.

With `O=c1c(/C=C/c2ccco2)nnc2sc(Nc3ccc(Cl)cc3)nn12`, the growth with T-47D breast was 88.2%; in the assay on BT-549 breast, 99.9%; with MDA-MB-435 melanoma, 100%; with SW-620 colon, 103%; in the assay with HCT-116 colon, 99%; in the assay with HCC-2998 colon it was 96.3%. In addition, the growth with KM12 colon is 103%.

`C=C1CC[C@@H]2[C@](C)(COC(C)=O)[C@H](OC(C)=O)CC[C@@]2(C)[C@@H]1CC(Nc1ccc(S(=O)(=O)Nc2nccs2)cc1)C1=CCOC1=O` (some centres undefined): the growth in the assay with T-47D breast is 34.6%; with BT-549 breast, -23.5% (active); with MDA-MB-435 melanoma, -8.31% (active); in the assay on SW-620 colon, -72.7% (active); in the assay with HCT-116 colon it was -30.4% (active); in the assay with HCC-2998 colon, 54.2%. Further, the growth in the assay on KM12 colon is -0.895% (active).

As to `CC(=O)Nc1c(I)c(NC(C)=O)c(I)c(C(=O)O)c1I`, the growth in the assay on T-47D breast is 96.6% and 102%; in the assay with BT-549 breast it was 101% and 97.9%; in the assay on MDA-MB-435 melanoma, 101% and 102%; in the assay on SW-620 colon, 102% and 117%; in the assay on HCT-116 colon it was 110% and 93%; in the assay on HCC-2998 colon, 106%. For the same compound, the growth in the assay on KM12 colon was 104% and 123%.

For the compound `CCOC(=O)c1cnn(-c2ccc(S(N)(=O)=O)cc2)c1N`, the growth was 103% in the assay on T-47D breast; 96% in the assay with BT-549 breast; 109% in the assay on MDA-MB-435 melanoma; 110% in the assay on SW-620 colon; 94.4% in the assay on HCT-116 colon; 115% in the assay with HCC-2998 colon. Also, in the assay with KM12 colon, the growth is 122%.

On to `COc1ccc(C2Nc3nc(SC)nc(N)c3N=C3c4ccccc4CCC32)cc1` (centres undefined), for which the growth was 80% with T-47D breast; 105% in the assay with BT-549 breast; 93.2% with MDA-MB-435 melanoma; 76.1% in the assay with SW-620 colon; 51.5% in the assay with HCT-116 colon; 103% in the assay with HCC-2998 colon. The growth with KM12 colon was 85.9%.

`COC(=O)/C=C1/SC(=Nc2ccc([N+](=O)[O-])cc2)N(CCc2c[nH]c3ccccc23)C1=O`: the growth with T-47D breast is 46.5%; in the assay with BT-549 breast it was 60.8%; in the assay with MDA-MB-435 melanoma, 55.5%; with SW-620 colon it was 47.3%; with HCT-116 colon, 21.8%; in the assay on HCC-2998 colon, 78.3%. For the same compound, the growth in the assay with KM12 colon is 66.4%.

Consider `COc1ccc(-c2ccccc2)cc1-c1c(Nc2cc(Cl)cc(Cl)c2O)c(=O)c1=O`, for which the growth was -8.93% (active) with T-47D breast; 19.7% with BT-549 breast; -4.35% (active) in the assay with MDA-MB-435 melanoma; 17.5% in the assay on SW-620 colon; 11.2% in the assay with HCT-116 colon; 13.8% in the assay with HCC-2998 colon. In addition, in the assay with KM12 colon, the growth was 7.85% (active).

Take `CCOC(=O)c1c(-c2ccc(C)cc2)c(C#N)c(=O)n(-c2cccc(C(F)(F)F)c2)c1N`: the growth was 99.9% in the assay with T-47D breast; 113% in the assay on BT-549 breast; 102% in the assay on MDA-MB-435 melanoma; 101% with SW-620 colon; 103% in the assay with HCT-116 colon; 107% with HCC-2998 colon. Besides, the growth in the assay on KM12 colon is 100%.

Regarding `CC(=O)OC[C@]12CCC(C)(C)C=C1[C@H]1CC[C@@H]3[C@@]4(C)CCCNC(C)(C)[C@@H]4CC[C@@]3(C)[C@]1(C)CC2`, the growth is 51.8% in the assay on T-47D breast; 63.8% in the assay with BT-549 breast; 29.7% in the assay on MDA-MB-435 melanoma; 49.9% with SW-620 colon; 34.1% with HCT-116 colon; 49% with HCC-2998 colon. In addition, in the assay on KM12 colon, the growth was 25.5%.

Consider `Cc1ccc(-c2nc(C#N)c(S(=O)(=O)N(C)C)o2)cc1`, for which the growth in the assay on T-47D breast is 75.3%; in the assay with BT-549 breast it was 77.4%; in the assay on MDA-MB-435 melanoma, 97.7%; with SW-620 colon, 81%; in the assay with HCT-116 colon, 63.2%; with HCC-2998 colon, 93.1%. For the same compound, the growth with KM12 colon was 95.4%.

As to `N=C1/C(=C2\NC3C=CC=CC3S2)C(c2ccc(Cl)cc2)C2C(=O)N(c3ccccc3)C(=S)N12` (centres undefined), the growth in the assay on T-47D breast was 102%; in the assay with BT-549 breast, 95.4%; with MDA-MB-435 melanoma, 108%; with SW-620 colon, 104%; in the assay with HCT-116 colon, 101%; in the assay on HCC-2998 colon, 99.1%. For the same compound, the growth in the assay on KM12 colon was 108%.

Consider `O=C(NNC(=S)Nc1ccccc1)c1ccncc1`, for which the growth in the assay with T-47D breast is 109%; in the assay on BT-549 breast, 88.1%; in the assay on MDA-MB-435 melanoma it was 112%; with SW-620 colon, 113%; in the assay with MCF7 breast, 94.2%; in the assay with HCT-116 colon it was 104%. In addition, the values for the growth in the assay with HCC-2998 colon and in the assay on KM12 colon were 109% and 107%, respectively.

Regarding `CSc1nnc(-c2cc3c([nH]c4ccccc43)c(-c3cccc(O)c3)n2)n1-c1ccc(C)cc1`, the growth was 24.5% in the assay on T-47D breast; 34.5% in the assay on BT-549 breast; -49.5% (active) in the assay on MDA-MB-435 melanoma; 30% in the assay on SW-620 colon; 5.16% (active) with MCF7 breast; 23.8% in the assay on HCT-116 colon. For the same compound, the results for the growth in the assay with HCC-2998 colon and with KM12 colon were 54.2% and 26.3%, respectively.

As for `COc1ccc(C(CC(=O)c2ccc3c(c2)OCO3)C(=O)O)cc1OC` (centres undefined), the growth in the assay on T-47D breast was 104% and 91.9%; with BT-549 breast, 115% and 106%; with MDA-MB-435 melanoma it was 108% and 102%; in the assay with SW-620 colon, 100% and 108%; in the assay with HCT-116 colon, 119% and 97.1%; in the assay on HCC-2998 colon it was 104% and 105%. Besides, the growth in the assay with KM12 colon was 110% and 95.7%.

On to `C[C@@H]1O[C@@H](O[C@H]2[C@@H](OC(=O)[C@]34CCC(C)(C)C[C@H]3C3=CC[C@@H]5[C@@]6(C)C[C@H](O)[C@H](O[C@@H]7O[C@H](CO)[C@@H](O)[C@H](O)[C@H]7O)[C@@](C)(CO)[C@@H]6CC[C@@]5(C)[C@]3(C)C[C@H]4O)OC[C@@H](O)[C@@H]2O)[C@H](O)[C@H](O[C@@H]2OC[C@@H](O)[C@H](O[C@@H]3OC[C@](O)(CO)[C@H]3O[C@@H]3OC[C@@H](O)[C@H](O)[C@H]3O)[C@H]2O)[C@H]1O[C@@H]1OC[C@](O)(CO)[C@H]1O`, for which the growth was 49.8% with T-47D breast; 74.4% in the assay with BT-549 breast; 52.1% in the assay with MDA-MB-435 melanoma; 75.4% in the assay with SW-620 colon; 46.3% with HCT-116 colon; -1.75% (active) in the assay with HCC-2998 colon. Moreover, in the assay with KM12 colon, the growth was 66.5%.

The values are drawn from PubChem BioAssay (NCI).
